The source made the active and inactive calls. How the source made its calls: active means hit-call score of the fitted dose curve at least 0.9, where 1 is the maximum; inactive means score below 0.9.
Assays:
Details in all cases: mRNA level, 48 h; actives raise or lower the signal
[1] = read-out: matrix metalloproteinase-3 (MMP3), MMP3 (gene 4314); test: LTEA_HepaRG_MMP3: Life Technologies and Expression Analysis (LTEA) Assay for matrix metalloproteinase-3 (MMP3) using HepaRG (AID 2283519)
In short: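 Differentiated human HepaRG cells, plated 48 h on collagen I, were exposed in duplicate for 48 h in serum-free induction medium to eight half-log concentrations up to 100 uM in 0.5% DMSO. MMP3 mRNA was quantified by TaqMan qRT-PCR, normalised to ACTB, GAPDH and POLR2A.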

[2] = read-out: Paternally Expressed 10 (PEG10), PEG10 (gene 23089); test: LTEA_HepaRG_PEG10: Life Technologies and Expression Analysis (LTEA) Assay for Paternally Expressed 10 (PEG10) using HepaRG (AID 2283520)
In short: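 Differentiated HepaRG cells, plated 48 h then switched to serum-free induction medium, were exposed in duplicate for 48 h to eight half-log concentrations topping at 100 uM in 0.5% DMSO. PEG10 mRNA was quantified by TaqMan qRT-PCR, normalised to ACTB, GAPDH and POLR2A.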

[3] = read-out: Nuclear factor NF-kappa-B p105 subunit (Homo sapiens) (UniProt P19838); test: LTEA_HepaRG_NFKB1: Life Technologies and Expression Analysis (LTEA) Assay for Nuclear Factor Kappa B Subunit 1 (NFKB1) using HepaRG (AID 2283521);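 further: TaqMan qRT-PCR transcript normalised to ACTB GAPDH and POLR2A housekeeping genes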
In short: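 Human HepaRG cells receive eight half-log concentrations, highest 100 uM, for 48 h. NFKB1 expression is then quantified by qRT-PCR and analysed for up- or down-regulation relative to 0.5% DMSO vehicle.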

[4] = read-out: Protein phosphatase 2A (PPP2R4), PTPA (gene 5524); test: LTEA_HepaRG_PPP2R4: Life Technologies and Expression Analysis (LTEA) Assay for Protein phosphatase 2A (PPP2R4) using HepaRG (AID 2283522)
In short: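 Differentiated HepaRG cells in serum-free induction medium were exposed in duplicate for 48 h to eight concentrations, top 100 uM with half-log dilutions, in 0.5% DMSO. PPP2R4 mRNA was quantified by TaqMan qRT-PCR, normalized to ACTB, GAPDH and POLR2A.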

[5] = read-out: Phosphatase and tensin (PTEN), PTEN (gene 5728); test: LTEA_HepaRG_PTEN: Life Technologies and Expression Analysis (LTEA) Assay for Phosphatase and tensin (PTEN) using HepaRG (AID 2283523)
In short: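 Differentiated human HepaRG cells, plated 48 h then switched to serum-free induction medium, were exposed in duplicate for 48 h to eight half-log concentrations up to 100 uM in 0.5% DMSO. PTEN mRNA measured by TaqMan qRT-PCR, normalized to ACTB/GAPDH/POLR2A, bidirectional fit versus DMSO.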

[6] = read-out: solute carrier (SLC22A1), SLC22A1 (gene 6580); test: LTEA_HepaRG_SLC22A1: Life Technologies and Expression Analysis (LTEA) Assay for solute carrier (SLC22A1) using HepaRG (AID 2283524)
In short: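 Human HepaRG cells were plated 48 h, switched to serum-free induction medium, then exposed in duplicate for 48 h to 8-point half-log series from 100 uM in 0.5% DMSO. SLC22A1 mRNA measured by qRT-PCR, normalized to ACTB/GAPDH/POLR2A, fitted bidirectionally versus DMSO.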

[7] = read-out: Pyruvate Dehydrogenase Kinase 4 (PDK4), PDK4 (gene 5166); test: LTEA_HepaRG_PDK4: Life Technologies and Expression Analysis (LTEA) Assay for Pyruvate Dehydrogenase Kinase 4 (PDK4) using HepaRG (AID 2283525)
In short: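 Differentiated human HepaRG cells, pre-cultured 48 h, were exposed in duplicate for 48 h in serum-free induction medium to eight half-log concentrations up to 100 uM in 0.5% DMSO. PDK4 mRNA was quantified by qRT-PCR, normalized to ACTB, GAPDH and POLR2A, bidirectional fitting versus DMSO.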

[8] = read-out: NAD(P)H dehydrogenase [quinone] 1 (NQO1), NQO1 (gene 1728); test: LTEA_HepaRG_NQO1: Life Technologies and Expression Analysis (LTEA) Assay for NAD(P)H dehydrogenase [quinone] 1 (NQO1) using HepaRG (AID 2283526)
In short: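 Differentiated HepaRG cells, plated 48 h and then switched to serum-free induction medium, were exposed in duplicate for 48 h to 8-point half-log concentrations up to 100 uM in 0.5% DMSO. mRNA measured by qRT-PCR, normalized to ACTB, GAPDH, POLR2A; bidirectional fit versus DMSO.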

[9] = read-out: Nuclear factor erythroid 2-related factor 2 (Homo sapiens) (UniProt Q16236); test: LTEA_HepaRG_NFE2L2: Life Technologies and Expression Analysis (LTEA) Assay for Nuclear factor erythroid 2-related factor 2 (NFE2L2) Transcription Factor using HepaRG (AID 2283527)
In short: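 Differentiated human HepaRG cells in serum-free induction medium were exposed for 48 h to eight concentrations (top 100 uM, half-log dilutions, 0.5% DMSO), in duplicate. NFE2L2 mRNA was quantified by TaqMan qRT-PCR, normalized to ACTB, GAPDH and POLR2A, with bidirectional fitting versus DMSO.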

[10] = read-out: succinate dehydrogenase complex iron sulfur subunit B (SDHB), SDHB (gene 6390); test: LTEA_HepaRG_SDHB: Life Technologies and Expression Analysis (LTEA) Assay for succinate dehydrogenase complex iron sulfur subunit B (SDHB) using HepaRG (AID 2283528)
In short: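 A human HepaRG culture in serum-free induction medium received test chemicals for 48 h over an eight-point range capped at 100 uM. SDHB expression change was quantified by qRT-PCR.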

[11] = read-out: Signal transducer and activator of transcription 3 (Homo sapiens) (UniProt P40763); test: LTEA_HepaRG_STAT3: Life Technologies and Expression Analysis (LTEA) Assay for Signal transducer and activator of transcription (STAT3) using HepaRG (AID 2283529)
In short: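 Differentiated human HepaRG cells in serum-free induction medium were exposed in duplicate for 48 h to eight half-log concentrations up to 100 uM in 0.5% DMSO. STAT3 mRNA was quantified by TaqMan qRT-PCR, normalized to ACTB, GAPDH and POLR2A, and fitted bidirectionally against DMSO.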

[12] = read-out: solute carrier (SLCO1B1), SLCO1B1 (gene 10599); test: LTEA_HepaRG_SLCO1B1: Life Technologies and Expression Analysis (LTEA) Assay for solute carrier (SLCO1B1) using HepaRG (AID 2283530)
In short: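 Gain or loss of SLCO1B1 mRNA is fitted against the 0.5% DMSO vehicle in human HepaRG liver cells treated 48 h at up to 100 uM in half-log steps. Expression comes from qRT-PCR normalized to endogenous controls.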

[13] = read-out: sulfotransferase 2A1 (SULT2A1), SULT2A1 (gene 6822); test: LTEA_HepaRG_SULT2A1: Life Technologies and Expression Analysis (LTEA) Assay for sulfotransferase 2A1 (SULT2A1) using HepaRG (AID 2283531)
In short: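 Cells were plated and cultured 48 h, switched to serum-free induction medium, then dosed in duplicate for 48 h (8 concentrations, max 100 uM). RNA was isolated and SULT2A1 expression measured by qRT-PCR; gain or loss of signal fitted relative to DMSO.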

[14] = read-out: Transforming Growth Factor (TGFA), TGFA (gene 7039); test: LTEA_HepaRG_TGFA: Life Technologies and Expression Analysis (LTEA) Assay for Transforming Growth Factor (TGFA) using HepaRG (AID 2283532)
In short: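 Differentiated human HepaRG cells, plated 48 h then switched to serum-free induction medium, were exposed in duplicate for 48 h to 8-point half-log series from 100 uM in 0.5% DMSO. TGFA mRNA measured by qRT-PCR, normalized to ACTB/GAPDH/POLR2A, bidirectional fit versus DMSO.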

[15] = read-out: Transforming Growth Factor (TGFB1), TGFB1 (gene 7040); test: LTEA_HepaRG_TGFB1: Life Technologies and Expression Analysis (LTEA) Assay for Transforming Growth Factor (TGFB1) Transporter using HepaRG (AID 2283533)
In short: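 Expression change of TGFB1 in human HepaRG cells is measured after a 48 h chemical exposure, up to 100 uM in 0.5% DMSO vehicle. Curves are fitted in both directions relative to the DMSO baseline.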

[16] = read-out: Tumor necrosis factor receptor 1 (TNFRSF1A), TNFRSF1A (gene 7132); test: LTEA_HepaRG_TNFRSF1A: Life Technologies and Expression Analysis (LTEA) Assay for Tumor necrosis factor receptor 1 (TNFRSF1A) using HepaRG (AID 2283535)
In short: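 Expression of TNFRSF1A in human HepaRG liver cells was measured by qRT-PCR 48 h after chemical dosing (maximum 100 uM). Bidirectional curve fitting used 0.5% DMSO as baseline.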

[17] = read-out: Thyroid Hormone Responsive (THRSP), THRSP (gene 7069); test: LTEA_HepaRG_THRSP: Life Technologies and Expression Analysis (LTEA) Assay for Thyroid Hormone Responsive (THRSP) using HepaRG (AID 2283536)
In short: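 Differentiated human HepaRG cells were exposed in duplicate for 48 h in serum-free induction medium to eight concentrations (top 100 uM, half-log steps, 0.5% DMSO). Expression was quantified by TaqMan qRT-PCR, normalized to ACTB, GAPDH and POLR2A, with bidirectional fitting against DMSO.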

[18] = read-out: Cellular tumor antigen p53 (Homo sapiens) (UniProt P04637); test: LTEA_HepaRG_TP53: Life Technologies and Expression Analysis (LTEA) Assay for Tumor Protein P53 (TP53) using HepaRG (AID 2283537)
In short: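 Gain or loss of TP53 mRNA signal is scored relative to 0.5% DMSO after 48 h chemical treatment of HepaRG liver cells, tested in duplicate at eight half-log concentrations up to 100 uM.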

[19] = read-out: UDP glucuronosyltransferase (UGT1A1), UGT1A1 (gene 54658); test: LTEA_HepaRG_UGT1A1: Life Technologies and Expression Analysis (LTEA) Assay for UDP glucuronosyltransferase (UGT1A1) using HepaRG (AID 2283538)
In short: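 Differentiated human HepaRG cells in serum-free induction medium were exposed in duplicate for 48 h to eight half-log concentrations up to 100 uM in 0.5% DMSO. UGT1A1 mRNA was quantified by TaqMan qRT-PCR, normalized to ACTB, GAPDH and POLR2A, and fitted bidirectionally against DMSO.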

[20] = read-out: TIMP1, TIMP1 (gene 7076); test: LTEA_HepaRG_TIMP1: Life Technologies and Expression Analysis (LTEA) Assay for TIMP1 using HepaRG (AID 2283534);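 further: TaqMan qRT-PCR signal normalized to ACTB GAPDH and POLR2A housekeeping genes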
In short: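 We dosed human liver HepaRG cultures for 48 hours with up to 100 uM test chemical and measured TIMP1 expression by qRT-PCR. Activity in either direction is fitted relative to the 0.5% DMSO vehicle.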

Measured: AC50

Chain of Signal transducer and activator of transcription 3 (Homo sapiens) (P40763 whole entry, looked up): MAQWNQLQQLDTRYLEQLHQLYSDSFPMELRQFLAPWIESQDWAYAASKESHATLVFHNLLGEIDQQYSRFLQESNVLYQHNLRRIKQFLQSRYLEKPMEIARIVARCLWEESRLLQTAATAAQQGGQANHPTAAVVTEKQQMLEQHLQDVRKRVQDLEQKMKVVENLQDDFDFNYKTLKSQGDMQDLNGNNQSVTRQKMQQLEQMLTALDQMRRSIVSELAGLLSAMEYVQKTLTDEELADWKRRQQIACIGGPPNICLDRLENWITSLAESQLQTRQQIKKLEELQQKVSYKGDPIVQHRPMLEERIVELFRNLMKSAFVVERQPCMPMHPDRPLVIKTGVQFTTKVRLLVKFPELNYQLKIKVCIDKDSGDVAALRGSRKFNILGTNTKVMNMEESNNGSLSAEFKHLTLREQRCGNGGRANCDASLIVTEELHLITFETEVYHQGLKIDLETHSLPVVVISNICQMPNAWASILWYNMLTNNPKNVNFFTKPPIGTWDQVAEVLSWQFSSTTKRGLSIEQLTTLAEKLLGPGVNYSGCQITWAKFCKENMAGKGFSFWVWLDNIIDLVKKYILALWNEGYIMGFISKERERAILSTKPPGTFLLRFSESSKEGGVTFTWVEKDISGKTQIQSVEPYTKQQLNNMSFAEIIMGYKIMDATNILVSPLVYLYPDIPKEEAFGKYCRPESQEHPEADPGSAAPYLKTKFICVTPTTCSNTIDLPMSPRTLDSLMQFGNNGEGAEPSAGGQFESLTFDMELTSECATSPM
Chain of Nuclear factor erythroid 2-related factor 2 (Homo sapiens) (Q16236 whole entry, looked up): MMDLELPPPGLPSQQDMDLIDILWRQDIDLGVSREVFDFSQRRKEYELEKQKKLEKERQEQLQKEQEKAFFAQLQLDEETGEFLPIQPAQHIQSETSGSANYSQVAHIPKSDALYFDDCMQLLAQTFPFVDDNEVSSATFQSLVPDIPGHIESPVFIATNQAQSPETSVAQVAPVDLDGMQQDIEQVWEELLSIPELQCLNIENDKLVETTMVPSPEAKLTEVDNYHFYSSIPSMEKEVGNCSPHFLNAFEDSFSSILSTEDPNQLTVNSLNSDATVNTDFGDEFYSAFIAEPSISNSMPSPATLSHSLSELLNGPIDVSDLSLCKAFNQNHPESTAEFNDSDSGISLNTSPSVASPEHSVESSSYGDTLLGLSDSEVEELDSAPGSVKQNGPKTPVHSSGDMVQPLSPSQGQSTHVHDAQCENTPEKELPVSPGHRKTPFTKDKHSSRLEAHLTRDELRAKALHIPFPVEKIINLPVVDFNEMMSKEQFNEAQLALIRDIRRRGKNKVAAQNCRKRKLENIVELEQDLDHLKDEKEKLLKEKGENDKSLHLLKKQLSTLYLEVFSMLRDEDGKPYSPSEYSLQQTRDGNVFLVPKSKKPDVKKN
Chain of Nuclear factor NF-kappa-B p105 subunit (Homo sapiens) (P19838 whole entry, looked up): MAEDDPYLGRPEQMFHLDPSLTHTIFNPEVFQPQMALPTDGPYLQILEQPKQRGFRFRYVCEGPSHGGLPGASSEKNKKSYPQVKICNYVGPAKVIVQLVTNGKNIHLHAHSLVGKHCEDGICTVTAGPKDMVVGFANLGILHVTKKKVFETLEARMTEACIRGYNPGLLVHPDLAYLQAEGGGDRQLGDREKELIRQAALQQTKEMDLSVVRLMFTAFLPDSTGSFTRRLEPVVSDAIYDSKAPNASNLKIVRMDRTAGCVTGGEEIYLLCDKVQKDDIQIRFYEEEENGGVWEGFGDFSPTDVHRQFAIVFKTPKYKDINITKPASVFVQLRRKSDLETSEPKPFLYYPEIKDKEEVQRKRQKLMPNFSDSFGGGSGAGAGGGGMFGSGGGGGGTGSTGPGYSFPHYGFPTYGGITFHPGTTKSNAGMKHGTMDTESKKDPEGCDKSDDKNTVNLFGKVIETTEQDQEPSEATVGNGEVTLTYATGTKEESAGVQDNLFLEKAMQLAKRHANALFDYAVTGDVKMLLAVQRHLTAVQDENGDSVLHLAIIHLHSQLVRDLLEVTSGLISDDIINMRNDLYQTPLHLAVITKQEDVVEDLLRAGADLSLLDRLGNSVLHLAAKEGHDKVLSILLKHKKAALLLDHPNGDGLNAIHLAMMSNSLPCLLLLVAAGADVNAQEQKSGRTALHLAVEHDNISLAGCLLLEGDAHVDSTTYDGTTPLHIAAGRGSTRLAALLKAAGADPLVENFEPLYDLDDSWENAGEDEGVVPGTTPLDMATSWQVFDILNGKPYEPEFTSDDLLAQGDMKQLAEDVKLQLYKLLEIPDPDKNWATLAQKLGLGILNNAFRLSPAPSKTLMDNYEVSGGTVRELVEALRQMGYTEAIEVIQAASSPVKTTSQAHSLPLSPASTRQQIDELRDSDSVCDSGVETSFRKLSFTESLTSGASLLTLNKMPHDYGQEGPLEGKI
Chain of Cellular tumor antigen p53 (Homo sapiens) (P04637 whole entry, looked up): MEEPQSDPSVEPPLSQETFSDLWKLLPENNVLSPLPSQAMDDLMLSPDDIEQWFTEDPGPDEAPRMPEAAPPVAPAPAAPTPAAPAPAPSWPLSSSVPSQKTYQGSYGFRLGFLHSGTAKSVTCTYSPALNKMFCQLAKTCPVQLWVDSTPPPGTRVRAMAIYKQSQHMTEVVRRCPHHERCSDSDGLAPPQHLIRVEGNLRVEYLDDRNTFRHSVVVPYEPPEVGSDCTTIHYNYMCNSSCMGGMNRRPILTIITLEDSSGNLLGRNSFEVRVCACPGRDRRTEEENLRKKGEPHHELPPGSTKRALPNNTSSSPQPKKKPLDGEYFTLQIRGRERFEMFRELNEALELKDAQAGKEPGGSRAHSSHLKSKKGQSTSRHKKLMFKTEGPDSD

COC(=O)NC(=S)Nc1ccccc1NC(=S)NC(=O)OC
active: [9] 50 µM | [19] 14.3 µM
not listed: [20]
inactive: all other assays above

Nc1c(Cl)c(F)nc(OCC(=O)O)c1Cl
not listed: [19] | [20]
inactive: all other assays above

CCCCOCN(C(=O)CCl)c1c(CC)cccc1CC
active: [7] 50 µM | [19] 50 µM
inactive: all other assays above

COC(=O)c1c(C(F)F)nc(C(F)(F)F)c(C2=NCCS2)c1CC(C)C
not listed: [19]
inactive: all other assays above

COCc1cnc(C2=NC(C)(C(C)C)C(=O)N2)c(C(=O)O)c1 (centres undefined)
not listed: [3] | [18]
inactive: all other assays above

From PubChem BioAssay (EPA / NIEHS)
